# IL1B secr inh = qHTS for Inhibitors of Inflammasome Signaling: IL-1-beta AlphaLISA Primary Screen | AID 743279, 2014 | THP-1 LPS/ATP IL-1B secretion, AlphaLISA, 16 h; active compounds read low | activity change, % at 57.5 µM | actives 4.7% (n = 360,000); in the data active = activity change below about -50%; inconclusive = mostly about -30% to -49%
#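 THP-1 cells pretreated 1 hr with compounds (up to 57.5 uM final), then stimulated with LPS (250 ng/mL final) plus ATP (1.25 mM final); secreted IL-1B measured by AlphaLISA after 16 hr, decreased signal indicating inhibition.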
# DT40 TDP1 CPT = qHTS for Inhibitors of human tyrosyl-DNA phosphodiesterase 1 (TDP1): qHTS in cells in presence of CPT; chicken DT40 Tdp1-/-;hTDP1 cells + 20 nM CPT, ATP luminescence, 48 h; Potency, µM (titrated, usually from 46.2 µM), usual class: inhibitors; actives 12% (n = 420,000); AID 686979, 2013; also: nearly all actives have a fitted effect of over 55% in size
#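 Chicken DT40 Tdp1-/- cells stably complemented with human TDP1 were seeded at 400 cells/well in medium containing 20 nM camptothecin, exposed to pin-transferred compounds, and grown at 37 °C for at least 48 hr. Viability was read as ATP luminescence.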
# 12-LOX inh = Primary qHTS assay for inhibitors of human arachidonate 12S-lipoxygenase (ALOX12): Round 2 | Polyunsaturated fatty acid lipoxygenase ALOX12 (Homo sapiens), P18054 | purified 12hLO, xylenol orange hydroperoxide absorbance | Potency, µM (top dose mostly 108 µM), actives largely listed as inhibitors | actives 1.1% (n = 580,000) | AID 1671190, 2021
# Target sequence (P18054 whole entry, looked up): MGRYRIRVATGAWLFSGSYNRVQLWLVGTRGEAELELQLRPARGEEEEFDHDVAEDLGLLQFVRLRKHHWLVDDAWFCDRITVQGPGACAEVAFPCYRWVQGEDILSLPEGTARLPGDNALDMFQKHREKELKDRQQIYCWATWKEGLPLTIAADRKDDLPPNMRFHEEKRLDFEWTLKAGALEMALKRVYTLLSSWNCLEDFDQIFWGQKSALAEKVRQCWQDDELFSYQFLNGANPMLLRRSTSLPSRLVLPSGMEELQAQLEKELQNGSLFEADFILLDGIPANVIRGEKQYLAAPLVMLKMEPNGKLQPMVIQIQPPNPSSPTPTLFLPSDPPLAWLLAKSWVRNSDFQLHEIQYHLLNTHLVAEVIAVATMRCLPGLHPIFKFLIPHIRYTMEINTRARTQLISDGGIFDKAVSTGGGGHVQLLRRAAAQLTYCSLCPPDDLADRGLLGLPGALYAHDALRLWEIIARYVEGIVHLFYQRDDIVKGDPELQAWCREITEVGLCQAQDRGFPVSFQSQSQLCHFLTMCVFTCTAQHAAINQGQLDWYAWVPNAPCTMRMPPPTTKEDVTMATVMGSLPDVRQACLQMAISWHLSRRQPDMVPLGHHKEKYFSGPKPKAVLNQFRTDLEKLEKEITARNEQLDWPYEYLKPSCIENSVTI
#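 Purified human 12hLO (150 nM final) in 25 mM Hepes, 0.01% Triton X-100, pH 7.0 was preincubated 15 min at room temperature with compound. Then 40 uM arachidonic acid was added, 30 min. Hydroperoxide was read by Fe-XO absorbance ratio 573/405 nm.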
# DT40 TDP1 no CPT = qHTS for Inhibitors of human tyrosyl-DNA phosphodiesterase 1 (TDP1): qHTS in cells in absence of CPT | AID 686978, 2013 | DT40 Tdp1-/- hTDP1 cells, no CPT, ATP luminescence, 48 h | Potency, µM (doses to about 46.2 µM), most hits filed as inhibitors | actives 15% (n = 420,000); also: nearly all actives have a fitted effect of over 55% in size
#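 Growth kinetics read by CellTiter-Glo luminescence after ≥48 hr at 37 °C. Cells: DT40 Tdp1-/- stably carrying human TDP1, 400 per well, compound exposure in the absence of CPT (DMSO vehicle).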
# HT1080 IDH1KD tx = qHTS for induction of synthetic lethality in tumor cells producing 2HG: qHTS for the HT-1080-IDH1KD cell line; actives 2% (n = 360,000); AID 686971, 2013; Potency, µM (titrated, usually from 46.1 µM), most hits filed as cytotoxic; HT-1080 IDH1 knockdown viability, ATP luminescence, 48 h
#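 In this qHTS, HT-1080 cells depleted of IDH1 are exposed for 48 h at 37 °C to compound titrations. Toxicity is scored from CellTiter-Glo luminescence, with DMSO as full viability and medium alone as none.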
# HT1080-NT tox = qHTS for induction of synthetic lethality in tumor cells producing 2HG: qHTS for the HT-1080-NT fibrosarcoma cell line. HT-1080-NT fibrosarcoma viability, CellTiter-Glo ATP luminescence, 48 h. Potency, µM (top dose mostly 46.1 µM), hits mostly cytotoxic. actives 1.6% (n = 360,000);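 also: NT is the 2HG producing partner of a matched IDH1 knockdown line; nearly all actives have a fitted effect of over 55% in size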
#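 Luminescent CellTiter-Glo readout after 48 hours of compound exposure at 37 degrees C defined viability of HT-1080-NT cells. Activity was normalized to DMSO wells and cell-free media wells; concentration-response curves were fitted and assigned curve classes.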
# A number is an active result; – = inactive; ? = inconclusive; · = not tested or not shown. Shown is part of a subset that was picked to be rich in hits. Unless noted, calls follow the shape of the dose curve; as a rule, active = well fitted curve in the direction sought with a large enough effect; inconclusive = small, poorly fitted or top-dose-only effect, or another doubt; inactive = no such curve, though single readings can be large; an effect the other way counts as inactive or inconclusive.
SMILES,IL1B secr inh,DT40 TDP1 CPT,12-LOX inh,DT40 TDP1 no CPT,HT1080 IDH1KD tx,HT1080-NT tox
CCOC(=O)C1(c2ccccc2)CCCNC1=O (stereo not drawn),–,?,–,?,?,–
Cc1cc(C(=O)c2ccccc2)c(NC(=O)CCl)s1,-100.4,9.2µM,–,23.1µM,?,?
CCN(CC)C(=O)C1=C(C)N(Cc2ccc(C(C)(C)C)cc2)C(=O)C(CC(=O)NCCc2ccccn2)C1 (stereo not drawn),–,?,–,?,–,–
O=C(CCNS(=O)(=O)c1ccc2c(c1)CCN2C(=O)C1CC1)N1CCN(c2ccc(F)cc2)CC1,·,3.3µM,–,9.2µM,·,·
NCCCCCc1nnc(SCc2ccc(Cl)c(Cl)c2)o1,–,–,–,–,–,–
CC(=O)Nc1ccc(N(CC(O)Cn2c3ccccc3c3ccccc32)S(=O)(=O)c2ccc(C)cc2)cc1 (stereo not drawn),-55,?,?,?,?,?
CCOC(=O)Cc1csc(NC(=O)C(NC(=O)C2CCCCC2)C(C)C)n1 (stereo not drawn),–,–,–,?,–,?
CCOc1ccc(/C=C2\SC(=S)N(C)C2=O)cc1OC,–,–,–,–,–,–
Cc1nc(C)c(C(=O)NNC(=O)c2ccc(Br)cc2)s1,–,–,?,–,–,–
CCCCNC(=O)/C(=C\c1ccc([N+](=O)[O-])o1)NC(=O)c1ccccc1,–,16µM,–,?,–,–
COc1cccc(C(=O)N2CCC3(CC2)NC(=O)N(Cc2ccccc2)C3=O)c1,·,·,–,·,·,·
CC(=O)N1CCOc2cc(S(=O)(=O)NCc3ccccc3Cl)c(C)cc21,·,–,–,–,·,·
O=C(Nc1ccc(SCc2cccnc2)cc1)C1CC2CCC(C1)C21SCCS1 (stereo not drawn),·,·,–,·,·,·
COc1ccc(CN(C)Cc2c(O)ccc3cc(Br)ccc23)cc1OC,–,–,28µM,?,–,–
CCOc1cccc2cc(-c3nc(-c4ccccc4F)no3)c(=O)oc12,·,·,–,·,·,·
COc1ccc(CNC(=O)CSc2n[nH]c(-c3ccc(OC)cc3)n2)cc1,·,9.2µM,–,13µM,·,·
Cc1ccc(C(=O)c2oc3ccccc3c2NC(=O)c2cc(-c3ccccc3)on2)cc1,·,–,–,–,·,·
COc1ccc(N2CCN(S(=O)(=O)c3ccc4c(c3)CCCC4)CC2)c([N+](=O)[O-])c1,-62,16µM,–,23µM,–,?
CC(C)(C)OC(=O)C[C@H]1C/C=C\C[C@H](CC(=O)N[C@H](CO)Cc2ccccc2)C(=O)N[C@H](Cc2ccccc2)COC1=O,-58,23µM,–,23µM,–,–
CC(C)n1cc(CN2CCC(C(=O)Nc3cccc(-c4cccc(Cl)c4)c3)CC2)cn1,–,?,?,?,?,18µM
Cn1cnc(S(=O)(=O)N2CCC(C(=O)N3CCCCCCNC(=O)CC3)CC2)c1,·,·,–,·,·,·
O=C(COc1ccc2c3c(c(=O)oc2c1)CCC3)Nc1ccc(CCO)cc1,-53,–,–,–,–,–
CC1(C)C2CCC1(C)C(OCC[N+](C)(C)CC#N)C2 (stereo not drawn),·,·,–,·,·,·
CSc1ccc(NS(=O)(=O)c2ccc(-n3cnnn3)cc2)cc1,–,?,–,21µM,–,–
Cc1cccc2c1NC(=O)C2(O)c1c(C)[nH]c2ccccc12 (stereo not drawn),·,·,–,·,·,·
Cc1ccc(CN2C(=O)NC3(CCN(C(=O)c4cccc(C#N)c4)CC3)C2=O)cc1,·,·,–,·,·,·
Cc1ccc(NC(=O)CN2CCC(NC(=O)c3ccccc3F)CC2)cc1C,–,?,–,–,–,–
COc1ccc(-c2noc(CC3CCN(C(=O)c4ccc(OC)c(OC)c4)CC3)n2)cc1,·,·,–,·,·,·
COc1cc(Cl)ccc1OCc1cc(C(=O)N2C[C@]3(C)C[C@H]2CC(C)(C)C3)no1,–,?,–,16µM,–,–
